# Shown are actives, neighbours in structure and some others; about 12% of the full set was active somewhere.
# BAZ2B inh – inhibitors of human BAZ2B bromodomain; Potency, µM (titrated, usually from 114 µM), inactives show at the highest dose activity change, negative = inhibition, hits mostly inhibitors; Q9UIF8; AlphaScreen BAZ2B-H3K14Ac peptide displacement; 360,000 tested, 4.4% active; AID 504333; further: on the % scale 0 is the no-effect control and ±100 the full control effect; nearly all actives have a fitted effect of over 60% in size
#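 AlphaScreen displacement: compounds (up to 110uM) incubated 30 min at room temperature with a preformed 50 nM BAZ2B/50 nM biotinylated H3K14Ac peptide complex in PBS pH 7.4 with Tween-20. Donor and acceptor beads at 10 ug/mL final added, 20 min light-protected before reading.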
# HP1b chromo inh – blocks HP1-beta chromodomain binding to methylated histone tails. AlphaScreen HP1-beta / biotin-H3K9me3 peptide binding. Potency, µM (highest dose often 114 µM), for inactives: at the highest dose activity change, negative = inhibition, hits mostly inhibitors. 390,000 tested, 0.56% active. AID 540317; further: nearly all actives have a fitted effect of over 70% in size
# Target sequence (P83916 whole entry, looked up): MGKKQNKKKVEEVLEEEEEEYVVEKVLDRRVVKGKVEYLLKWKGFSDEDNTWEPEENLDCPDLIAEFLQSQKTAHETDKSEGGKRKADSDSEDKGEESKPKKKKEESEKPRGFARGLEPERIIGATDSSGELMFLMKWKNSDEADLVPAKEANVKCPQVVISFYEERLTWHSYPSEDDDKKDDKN
#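 AlphaScreen: HP1-beta (50 nM) preformed 30 min with biotin-H3(1-18)K9me3 peptide (50 nM) in PBS pH 7.4, 0.01% Tween-20. Compound added for 30 min at RT, then streptavidin donor/nickel chelate acceptor beads (10 ug/mL) for 30 min.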
# Sfp inh – blocks B. subtilis Sfp PPTase activity. Q9F4F7. 310,000 tested, 3.5% active. AID 1490. Potency, µM, for inactives: largest response in the series, negative = inhibition, most hits filed as inhibitors. Biochemical Sfp PPTase activity, qHTS;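 further: the enzyme is Sfp with the accession as filed and its product quenches rhodamine fluorescence; 0% = enzyme reaction without inhibitor and -100% = no enzyme wells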
#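 Reaction rates are the 30-min fluorescence difference (ex 525, em 598 nm) in wells containing 15 nM Sfp, 5 uM rhodamine-CoA and 12.5 uM BHQ-2-YbbR at pH 7.6 with 10 mM MgCl2.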
# TDP1 block – blocks human tyrosyl-DNA phosphodiesterase 1; Potency, µM (highest dose often 130 µM), for the others: at the highest dose activity change, negative = inhibition, most hits filed as inhibitors; recombinant TDP1, AlphaScreen DNA substrate cleavage; 350,000 tested, 0.28% active; Q9NUW8; AID 485290; further: on the % scale 0 is the no-effect control and ±100 the full control effect; nearly all actives have a fitted effect of over 40% in size
#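 Tdp1 1 nM final; 15 min RT w/ cpd; substrate 15 nM, 5 min; beads 10 ug/ml, 10 min; AlphaScreen read. Neg ctrl: no enzyme.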
# G9a inh – inhibitors of human histone lysine methyltransferase G9a; 350,000 tested, 8.8% active; Potency, µM (highest dose often 102 µM), for inactives: at the top dose activity, negative = inhibition, hits mostly inhibitors; G9a H3K9 monomethylation, AlphaScreen, 2 h; further: on the % scale 0 is the no-effect control and ±100 the full control effect; nearly all actives have a fitted effect of over 75% in size
# Target sequence (Q96KQ7 913-1193 limits assumed): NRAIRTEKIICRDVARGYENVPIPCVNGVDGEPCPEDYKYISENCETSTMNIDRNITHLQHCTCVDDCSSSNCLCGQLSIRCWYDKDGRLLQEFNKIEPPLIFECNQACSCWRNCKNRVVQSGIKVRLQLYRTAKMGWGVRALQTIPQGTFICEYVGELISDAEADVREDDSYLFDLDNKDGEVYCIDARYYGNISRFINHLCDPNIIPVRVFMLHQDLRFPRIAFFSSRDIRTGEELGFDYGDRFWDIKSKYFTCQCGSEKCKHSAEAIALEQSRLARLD
#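 Methyltransferase reactions run at room temperature for 2 h (20 nM enzyme, 500 nM biotin-H3K9 peptide, 20 uM SAM) after a 15 min compound preincubation; product detected by AlphaScreen beads and anti-H3K9me1 antibody.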
# JMJD2A Tudor inh – inhibitors of human JMJD2A Tudor domain | O75164 | AlphaScreen JMJD2A-Tudor / H3K4me3 peptide binding | Potency, µM (series often up to 114 µM), inactives show at the top dose activity change, negative = inhibition, actives largely listed as inhibitors | 390,000 tested, 4.4% active | AID 504339; further: on the % scale 0 is the no-effect control and ±100 the full control effect; nearly all actives have a fitted effect of over 50% in size
# Starred values were filed as active, the others as inactive; ? = inconclusive; . = no result shown; [ ] = dose if it differs, or a comment. The call rests on the fitted dose curve; in most records, active means well fitted curve in the direction sought with a large enough effect; inconclusive means small, poorly fitted or top-dose-only effect, or another doubt; inactive means no such curve, though single readings can be large; an effect the other way counts as inactive or inconclusive. Potency means the concentration at half of the fitted maximal effect.
SMILES,BAZ2B inh,HP1b chromo inh,Sfp inh,TDP1 block,G9a inh,JMJD2A Tudor inh
CC(=O)Nc1ccc(Nc2nc(C)c([N+](=O)[O-])c(Nc3ccccc3)n2)cc1,-35%,9%,-4%,6%,?,-15%
COc1cc(/C=C(\C#N)c2nc3ccccc3[nH]2)ccc1OCc1cccc(C(F)(F)F)c1,-30%,35%,.,3%,8%[59 µM],-26%
CCCNc1ncccc1C(N)=O,7%,11%,15%,-2%,-8%,-2%
CCc1ccc(NC(=S)NNC(=O)c2ccccc2OC(F)F)cc1,6%,.,10%,8%,13µM*,.
O=C(O)CCN1Cc2ccccc2C1=O,?,5%,11%,1%,50µM*,?
CCOC(=O)c1c(Nc2nc(C)c(C(=O)NC)s2)sc(C)c1C,0%,12%,40µM*,1%,?,-22%
Clc1cccc(OCCN2CCNCC2)c1,-33%,?,-21%,-4%,14µM*,18µM*
COc1ccc(Cl)cc1C(=O)NNC(=S)NC(=O)c1ccc(F)c(F)c1,-10%,-24%,9%,.,-14%,-23%
c1ccc(CNc2nc(-c3cccnc3)nc3ccccc23)cc1,-4%,29%,-8%,.,-3%,-16%
NS(=O)(=O)c1ccc(CCNC(=O)Cc2c[nH]c3ccccc23)cc1,6%,28%,-11%,3%,13%,-1%
C/C=C(/C)C#N,.,.,.,-1%,.,.
O=C(/C=C/c1ccco1)NC(=S)Nc1cccc(C(=O)O)c1,32µM*,20µM*,79µM*,.,8.9µM*,20µM*
C1=CC2CC1CC2CN1CCN(Cc2ccccc2)CC1 (stereo unspecified),23%,?,79µM*,?,2µM*,1.1µM*
CN(C)c1ccc(CN(C(=O)/C=C/c2ccco2)C2CCS(=O)(=O)C2)cc1 (stereo unspecified),?,-12%,-2%,5%,.,?
O=C1/C(=C/c2ccc(O)cc2)CCc2ccc([N+](=O)[O-])cc21,2%,8%,18%,3%,?,-8%
O=C(NCc1n[nH]c(=S)n1-c1cccc(C(F)(F)F)c1)c1ccco1,18%,27%,-13%,10%,13µM*,13µM*
O=C(N/N=C/c1cc(Br)cc([N+](=O)[O-])c1O)c1ccc(NC(=O)c2ccc(F)cc2)cc1,13µM*,?,22%,?,35µM*,32µM*
O=C(Cn1cc(S(=O)(=O)Cc2ccc([N+](=O)[O-])cc2)c2ccccc21)N1CCOCC1,-4%,40%,40µM*,1%,8.9µM*,-24%
Cc1ccc(S(=O)(=O)CC(=O)Nc2nnc(C(C)(C)C)s2)cc1,4%,-14%,?,12%,22µM*,?
COc1ccc(-c2c(-c3cc(OC)cc(OC)c3)n(C)c3ccc(-c4ccc(S(N)(=O)=O)cc4)cc23)cc1,-11%,12%,.,3%,6%[0.501 µM],?
CCC1CCC(c2nnc(-c3ccc([N+](=O)[O-])cc3)o2)CC1 (stereo unspecified),?,-11%,-2%,0%,10µM*,-33%
COc1cc(C(=O)ON=C2C(C)=CC(=O)C=C2C)cc(OC)c1OC,?,21%,0%,7%,32µM*,-12%
c1ccc(-n2nc3c(ccc4cnnc43)[nH]2)cc1,50µM*,-6%,-10%,6%,18µM*,16%[11.4 µM]
c1ccc(Cc2nn3c(Cn4nnc5ccccc54)nnc3s2)cc1,-1%,-41%,35µM*,2%,8.9µM*,-29%
O=C(O)Cn1cnc2scc(-c3cccs3)c2c1=O,?,14%,56µM*,.,?,-17%
SMILES,BAZ2B inh,HP1b chromo inh,Sfp inh,TDP1 block,G9a inh,JMJD2A Tudor inh
O=C(CSc1nncc2ccccc12)Nc1ccccc1,0%,15%,7%,.,?,-1%
NCCCCCC(=O)Nc1ccncc1,-12%,39%,10%,4%,.,-3%
NS(=O)(=O)c1ccc(CCNC(=O)COc2ccc3c4c(c(=O)oc3c2)CCC4)cc1,-12%,19%,16%,3%,2%,-4%
Cc1c(NC(=O)CSCc2ccc(Br)cc2)c(=O)n(-c2ccccc2)n1C,-26%,28%,14%,2%,?,-14%
Cc1ccc(NC(=O)CSCC(=O)N(C)CC(=O)Nc2ccccc2C(F)(F)F)cc1,6%,20%,.,4%,50µM*,-14%
CCn1c(=S)[nH]c2ccccc21,-22%,1%,-9%,3%,2.8µM*,79µM*
Cc1ccc(NC(=O)CN2CCN(S(=O)(=O)c3ccc(C(C)C)cc3)CC2)cc1F,2%,28%,.,3%,-28%[59 µM],-22%
CC(NC(=O)c1cc(-c2ccccn2)nc2ccc(Cl)cc12)C1CCCO1 (stereo unspecified),-11%,36%,-10%,2%,.,-7%
Cc1cccc(-c2nc(C#N)c(N3CCCCCC3)o2)c1,13µM*,?,-14%,11%,?,?
c1ccc(-c2ccc(-c3nccc4ccccc34)[nH]2)cc1,?,.,50µM*,10%,?,.
Cc1ccccc1OCC(=O)N(Cc1nnc(-c2ccc(Cl)cc2)o1)C(C)C,-1%,56%,.,-5%,-1%[12.7 µM],-11%
COc1ccccc1NS(=O)(=O)c1cc(C(=O)NCCCN2CCCC2=O)ccc1C,.,4%,.,.,.,-11%
COc1ccc(-n2c(-c3cc(-c4ccccc4)sc3N)n[nH]c2=S)cc1,-17%,36%,-20%,.,1%,-15%
NS(=O)(=O)c1ccc(CNC(=O)Cn2nc(C(F)F)cc2C(F)F)cc1,1%,43%,.,-1%,-4%[12.7 µM],7%
CC(C)OC(=O)CSc1nnc(-c2cnccn2)n1Cc1ccco1,?,23%,-6%,5%,-36%[59 µM],-22%
COc1ccc(NC2SC(=O)N(CC(=O)O)C2=O)cc1 (stereo unspecified),-28%,8%,-6%,2%,40µM*,79µM*
COC(=O)c1cn(NC(=O)c2ccc(OC)c(OC)c2)c(=O)c2ccccc12,-3%,12%,1%,0%,3%[59 µM],-18%[57.1 µM]
CC1c2cc3c(cc2CCN1CC(=O)Nc1ccc(S(=O)(=O)N2CCCC2)cc1)OCCCO3 (stereo unspecified),?,12%,1%,4%,71µM*,-17%
O=C1Cc2ccccc2C(=O)N1c1ccc(F)cc1Cl,-12%,20%,-4%,2%,50µM*,-23%
CCC(=O)Nc1cccc(NC(=S)NC(=O)c2ccccc2Cl)c1,4%,31%,2%,2%,14%,-20%
COCCn1c(C)cc(C(=O)CSc2nncn2-c2ccccc2)c1C,-33%,14%,9%,2%,50µM*,-20%

# Screening results deposited in PubChem BioAssay by National Center for Advancing Translational Sciences (NCATS).
